Screening data as filed in PubChem.
An excerpt weighted towards active compounds, which were near 3.9% of everything screened.
GDH-TPI counter: counter-screen for M. tuberculosis FBA inhibitors: GDH-TPI coupled enzymes. AID 588335. GDH-TPI coupled enzyme counterscreen, NADH absorbance. 360,000 tested, 1.2% active. inhibition, % at 4.8 µM; in the data active = inhibition above about 30%;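 also: 0% = DMSO wells and 100% = wells lacking the enzyme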
SARS 3CLpro inh: SARS-CoV 3CLpro protease inhibition; P0C6X7; recombinant SARS-CoV 3CLpro, quenched FRET peptide cleavage; inhibition, % at 6 µM; 290,000 tested, 0.14% active; AID 1706; in the data active = inhibition above about 12%
FBA Mtb inh: inhibitors of M. tuberculosis fructose-bisphosphate aldolase | inhibition, % at 1 µM | purified M. tuberculosis FBA, fluorescence read-out | AID 588726 | P9WQA3 | 360,000 tested, 2.3% active; in the data active = inhibition above about 27%;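 also: 0% = vehicle and 100% = reference inhibitor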
Target sequence (P9WQA3 whole entry, looked up): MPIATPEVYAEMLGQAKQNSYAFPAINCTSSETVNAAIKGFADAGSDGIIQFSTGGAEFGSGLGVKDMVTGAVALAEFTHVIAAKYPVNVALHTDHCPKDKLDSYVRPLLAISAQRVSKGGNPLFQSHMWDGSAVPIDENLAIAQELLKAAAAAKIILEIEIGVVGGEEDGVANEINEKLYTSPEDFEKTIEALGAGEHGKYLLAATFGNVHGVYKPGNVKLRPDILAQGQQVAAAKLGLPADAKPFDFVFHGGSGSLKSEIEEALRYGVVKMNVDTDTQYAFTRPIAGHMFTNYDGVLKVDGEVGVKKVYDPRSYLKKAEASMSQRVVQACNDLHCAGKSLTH
Vc quorum ag: quorum light induction in luxS cqsA deficient V. cholerae | activation, % at 18.7 µM | 350,000 tested, 0.16% active | V. cholerae BH1578 lux reporter, luminescence, 6 h; in the data active = activation mostly above about 9.7%, no sharp cut-off
PrPC surface inh: reduces human prion protein on the cell surface; 370,000 tested, 0.43% active; cell surface PrPC, TR-FRET read-out; inhibition, % at 13.8 µM; in the data active = inhibition above about 24%; also: 0% = median of the test wells and 100% = reference compound wells
Numbers without * were called inactive; i = inactive; · = not tested or not shown; + = active, no number.

SMILES	GDH-TPI counter	SARS 3CLpro inh	FBA Mtb inh	Vc quorum ag	PrPC surface inh
CCc1cc2c(=O)c(-c3cnn(-c4ccccc4)c3)coc2c(CN2CCOCC2)c1O	2	4	10	0	3
N#C/C(=C1\C(=O)Nc2c(Cl)cc(Cl)cc21)c1nnc2n1CCCCC2	16	0	-5	2	1
O=C(NCC1CCCO1)C(=O)N/N=C\c1ccc2c(c1)OCO2 (stereo not drawn)	34*	1	1	0	5
CC1(C(=O)NCc2cccs2)Cc2c(-c3ccccc3)ccnc2O1 (stereo not drawn)	0	·	3	i	18
C/C(=N\NC(=O)c1ccccc1)c1c(O)n(C2CCCCC2)c(=O)[nH]c1=O	38*	2	-1	-1	-1
CC[C@@]1(O)C(=O)OCc2c1cc1n(c2=O)Cc2cc3c(N)cccc3nc2-1	33*	·	5	i	10
CCC(C)Nc1nc(N)c([N+](=O)[O-])c(NCCO)n1 (stereo not drawn)	25	-4	1	0	-1
O=C(COC(=O)c1ccccc1SCC(=O)N1CCCC1)NCc1ccccc1	6	·	4	i	2
CN(C)c1ccc(N(C)C)c(C(O)(c2ccccc2)c2ccccc2)c1	·	·	·	·	6
COc1cc(C(=O)NCc2ccc3c(c2)OCO3)c([N+](=O)[O-])cc1OC	25	-3	-1	-1	-16
CNc1cncc(-c2cccc(C(C)=O)c2)n1	18	·	0	i	-10
CC(C)n1c(-c2ccc(N(C)C)cc2)nc2ccccc21	11	0	185*	-1	9
CCOc1c(C(N)=O)c(-c2ccccc2)c2c(=O)[nH]c3ccccc3n12	14	6	112*	i	0
Cc1nc2c(c3c1[nH]c1ccccc13)C(O)CC(C)(C)C2 (stereo not drawn)	7	0	120*	i	-7
CC(O)c1ccc(Oc2cnccn2)cc1 (stereo not drawn)	-1	-6	190*	0	-6
Cn1c(=O)oc2cc(S(=O)(=O)N3CCN(C(=O)C4CCCO4)CC3)ccc21 (stereo not drawn)	·	·	·	·	-1
COc1ccc(/C=C2\SC(=O)N(CCC(=O)N3CCCCC3CCO)C2=O)cc1 (stereo not drawn)	40*	-2	0	0	-5
COC(=O)c1ccc2nc(-c3cccc(N)c3)cn2c1	26	1	-3	i	-2
COc1cccc(/C=N/Nc2ncnc(Cl)c2N)c1O	32*	-2	-4	7	-27
CCCNC(=O)c1ccc(N2CCC3(CC2)CC(c2cccc(Br)c2)=NO3)c([N+](=O)[O-])c1	13	9	6	-1	-9
N#Cc1nc(-c2ccccc2F)oc1NCc1ccccc1	15	1	142*	0	8
COc1ccccc1-c1cc(C(=O)N/N=C/c2ccc(C)o2)c2ccccc2n1	49*	-1	0	i	2
CCN(CC)CCNC(=O)Cc1c(C(=O)O)n(CC)c2ccccc12	1	-2	2	-1	3
COc1ccc(NC(=O)C2(C)CCN2Cc2ccc(OC(F)(F)F)cc2)cc1OC (stereo not drawn)	1	·	-2	0	1
C=CCn1c(SC2CCOC2=O)nc2scc(C3CC3)c2c1=O (stereo not drawn)	4	-1	3	-2	-1
SMILES	GDH-TPI counter	SARS 3CLpro inh	FBA Mtb inh	Vc quorum ag	PrPC surface inh
COc1ccc(S(=O)(=O)N2CCSC2C)cc1C (stereo not drawn)	4	-11	-1	0	7
Cc1ccc(N2C(=O)CC(Cc3cccc(C)c3)C2=O)cc1 (stereo not drawn)	-5	4	0	i	-5
C/C(=N\NC(=O)c1ccccc1O)c1c(O)n(C2CCCCC2)c(=O)[nH]c1=O	46*	4	2	0	-3
O=C(CCSc1nc(-c2ccco2)cc(C(F)(F)F)n1)NCC1CCCO1 (stereo not drawn)	33*	-1	-1	i	1
Cc1ccc(OCCn2cnc3c2c(=O)n(C)c(=O)n3C)cc1	7	1	-3	0	5
N#Cc1ccc(NC(=O)COC(=O)CCc2nc3ccccc3c(=O)[nH]2)cc1	13	2	5	i	-1
COc1cc2nc(N3CCN(C(=O)OCc4ccccc4)[C@H](C(=O)NC(C)(C)C)C3)nc(N)c2cc1OC	20	·	89*	i	-14
Cc1ccc(-n2c(SCC(=O)O)nc3sc4c(c3c2=O)CCCC4)cc1	6	3	2	0	-1
COc1ccc(/C=C/C(=O)Nc2cccnc2Cl)cc1	31*	3	1	1	-2
CC(C)CC(=O)OC(C)(C)[C@@H]1Cc2c(ccc3ccc(=O)oc23)O1	7	·	182*	i	-2
COC(=O)c1cc(C(=O)c2cc(Cl)ccc2O)coc1=N	4	-5	2	i	-11
O=S(=O)(c1ccccc1)c1nc(-c2ccccc2)oc1N1CCCCC1	14	-4	1	i	-2
CCC(C)NC(=O)Cc1c(C)c2cc3c(cc2oc1=O)OC(C)(C)CC3 (stereo not drawn)	17	3	189*	i	2
COc1ccc2oc3cc(NCCN(C)C)ccc3c(=O)c2c1	·	·	+	·	11
O=C(O)c1ccc(Nc2nc(-c3cccnc3)cs2)cc1O	43*	-7	-2	0	-6
O=P(O)(O)c1cc(-c2ccccc2)oc1-c1ccccc1	37*	2	164*	i	9
Cc1cc(OCc2nn[nH]n2)c2c(-c3ccccc3)cc(=O)oc2c1	-10	-1	4	i	-6
CCSc1nsc(NC(=O)Nc2cccc(F)c2)n1	-11	-1	0	i	40*
Cc1c(Cc2ccccc2)c(=O)oc2cc(OCC(=O)N3CCC(C(N)=O)CC3)ccc12	16	-2	124*	-1	-4
Cc1ccc(NC(=O)COc2ccc(N(C)C(=O)C(C)(C)C)cc2)cc1S(=O)(=O)N1CCCCC1	-6	·	0	2	14
O=C(NC(Cc1ccccc1)C(=O)O)/C(=C\c1ccccc1)NC(=O)c1ccc(Br)o1 (stereo not drawn)	5	5	0	i	2
Cc1nn2c(c1-c1ccccc1)NC1=C(C(=O)CCC1)C2c1ccccc1 (stereo not drawn)	33*	-2	115*	-3	-5
COc1cccc2sc(Nc3nc4ccc(NC(C)=O)cc4s3)nc12	25	-3	89*	0	17
CN(CC(=O)Nc1cccc(F)c1)CC(=O)Nc1cc(S(=O)(=O)N2CCOCC2)ccc1Cl	8	·	-3	0	5
Cn1c(=O)c2cc(NC(=O)NCc3ccccc3)ccc2n1Cc1ccc(Cl)cc1	-7	·	123*	i	9
Oc1ccc(/C=N/n2c(-c3ccccc3)n[nH]c2=S)cc1Br	48*	5	-1	-1	-6
O=C(Cn1c(-c2cncs2)nc2ccccc21)NC1CCCCC1	·	·	·	·	5
Cc1cc(C(=O)NN=Cc2ccc(-c3ccc(F)cc3)o2)c(C)o1	53*	·	5	0	2
